CendR NRP1 mod = NRP-1/CendR interaction modulation | hit rate 0.85% among 360,000 | FAM-RPARPAR peptide binding to NRP-1, fluorescence polarization | O14786 | inhibition, % at 25 µM | AID 602438;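 active means inhibition or corrected inhibition above about 18%, plus a signal ratio from 0.5 to 1.5, limit read from the data, passing the limit was not always enough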
Target sequence (O14786 whole entry, looked up): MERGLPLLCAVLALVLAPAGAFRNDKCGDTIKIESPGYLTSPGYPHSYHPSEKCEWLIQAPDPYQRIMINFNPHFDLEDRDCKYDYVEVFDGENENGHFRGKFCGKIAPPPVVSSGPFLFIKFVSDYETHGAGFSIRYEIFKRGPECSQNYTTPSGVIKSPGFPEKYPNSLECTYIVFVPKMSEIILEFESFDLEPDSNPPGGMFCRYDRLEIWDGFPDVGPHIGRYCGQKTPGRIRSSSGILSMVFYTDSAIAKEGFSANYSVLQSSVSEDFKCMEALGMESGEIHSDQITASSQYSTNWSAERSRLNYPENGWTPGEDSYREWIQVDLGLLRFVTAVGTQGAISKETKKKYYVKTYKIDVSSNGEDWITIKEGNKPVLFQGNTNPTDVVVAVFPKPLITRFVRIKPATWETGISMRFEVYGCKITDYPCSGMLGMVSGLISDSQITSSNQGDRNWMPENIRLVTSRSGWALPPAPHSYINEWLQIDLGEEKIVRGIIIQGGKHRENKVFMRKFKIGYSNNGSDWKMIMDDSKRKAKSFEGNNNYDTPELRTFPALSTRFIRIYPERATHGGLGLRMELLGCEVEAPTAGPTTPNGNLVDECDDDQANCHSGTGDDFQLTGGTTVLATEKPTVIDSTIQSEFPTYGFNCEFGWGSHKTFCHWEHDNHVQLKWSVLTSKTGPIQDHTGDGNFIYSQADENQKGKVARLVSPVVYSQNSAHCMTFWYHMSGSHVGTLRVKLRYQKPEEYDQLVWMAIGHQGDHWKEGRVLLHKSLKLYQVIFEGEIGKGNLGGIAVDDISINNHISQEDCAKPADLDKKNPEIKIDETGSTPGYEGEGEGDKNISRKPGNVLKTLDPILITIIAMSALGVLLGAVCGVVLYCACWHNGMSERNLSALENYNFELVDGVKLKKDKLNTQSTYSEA
ADAM17 inh = inhibitors of human ADAM17; P78536; recombinant ADAM17, EDANS/DABCYL FRET peptide cleavage; inhibition, % at 6.95 µM; hit rate 0.83% among 370,000; AID 720648;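 active means inhibition above the mean of compounds lying between control limits plus 3 SD, set per campaign, cut at about 8.5% in these data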;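 further: 0% = DMSO-only wells as the low control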
ADAM10 inh = inhibitors of human ADAM10; recombinant ADAM10, EDANS/DABCYL FRET peptide cleavage, 3 h; O14672; inhibition, % at 7 µM; hit rate 0.62% among 370,000;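 active means inhibition above a per-campaign cutoff equal to the mean of compounds falling between control-based bounds plus 3 SD, cut at about 20% in these data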;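 further: 0% = DMSO wells while the 100% control is not disclosed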
KLK7 zymogen act = activators of human kallikrein-7 zymogen. purified proKLK7, EDANS-DABCYL substrate fluorescence; 100% is mature enzyme control, 0% vehicle. hit rate 0.9% among 370,000. P49862. activation, % at 7 µM;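 active means activation above the mean of all tested compounds plus 3 SD, computed per campaign excluding outliers beyond control limits, cut at about 13% in these data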
sPLA2-III inh = Blocks human group III sPLA2 activity. inhibition, % at 12.2 µM. AID 743126. QFRET BODIPY PC-A2 liposome hydrolysis, fluorescence. hit rate 0.56% among 370,000. Q9NZ20;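 active means inhibition above mean plus 3 SD of compounds lying within the high and low control bounds, cut at about 19% in these data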;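 further: 0% = median of test compound wells and 100% = no enzyme DMSO wells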
ADAM10 confirm = confirmation of inhibitors of human ADAM10 | ADAM10 QFRET peptide cleavage, EDANS fluorescence | inhibition, % at 6.95 µM | hit rate 1% among 2,100 | AID 743208 | shares compounds with ADAM10 inh;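 active means inhibition above about 20% chosen separately for each screening run, limit read from the data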;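 further: 0% = DMSO wells and 100% = marimastat wells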
ADAM17 counter = ADAM17 inhibition, counter-screen for ADAM10 exosite hits; shares compounds with ADAM10 inh; ADAM17 QFRET peptide cleavage, EDANS fluorescence; inhibition, % at 6.95 µM; hit rate 0.5% among 2,100;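 active means mean triplicate inhibition above the solvent-only control wells' mean plus 3 SD, cut at about 12% in these data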;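 further: 0% = DMSO wells and 100% = marimastat wells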
ADAM10 ctr = counter-screen for ADAM17 exosite inhibitors: inhibitors of human ADAM10; shares compounds with ADAM17 inh; recombinant ADAM10, EDANS/DABCYL FRET peptide cleavage, 3 h; inhibition, % at 6.95 µM; hit rate 47% among 2,900; AID 743256;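 active means mean inhibition over the triplicate runs exceeds the activity threshold set in the earlier primary screen, cut at about 20% in these data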;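 further: 0% = DMSO wells and 100% = marimastat wells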
ADAM17 confirm = human ADAM17 inhibition, confirmation; shares compounds with ADAM17 inh; recombinant ADAM17, EDANS/DABCYL QFRET peptide cleavage; inhibition, % at 6.95 µM; hit rate 65% among 2,900; AID 743257;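 active means mean inhibition across replicates above the hit cutoff set in the primary screen, cut at about 8.5% in these data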;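 further: 0% = DMSO wells and 100% = marimastat wells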
An asterisk follows results filed as active; / = no result given. Shown are actives, neighbours in structure and some others; about 3.4% of the full set was active somewhere.

SMILES | CendR NRP1 mod | ADAM17 inh | ADAM10 inh | KLK7 zymogen act | sPLA2-III inh | ADAM10 confirm | ADAM17 counter | ADAM10 ctr | ADAM17 confirm
Cc1ccccc1N=C1SC(CC(=O)Nc2ccc3ccccc3c2)C(=O)N1Cc1ccccn1 (stereo not given) | -6 | 15* | 39* | -1 | -35 | 11 | 3 | 37* | 22*
COc1cc2c(cc1OC)[N+]([O-])=C(c1ccccc1)C2=O | / | -4 | -5 | 1 | 2 | / | / | / | /
COC(=O)[C@]12C[C@H](CC(=O)NCCc3ccccc3OC)C(=O)N(Cc3ccc(Cl)cc3Cl)C1=C[C@H](C(C)(C)C)O[C@@H]2C | / | 1 | -4 | 0 | -2 | / | / | / | /
Cc1ccc(NC(=O)CN(Cc2ccco2)Cc2ccccc2O)cc1C | 0 | 14* | 28* | 0 | -22 | 4 | 1 | 30* | 14*
CCCCCC(=O)N1C[C@H](n2cc(-c3ccc(F)cc3)nn2)[C@@H](O)C[C@@H]1c1ccc(Cl)cc1 | -5 | 13* | 31* | 1 | -26 | 7 | 2 | 26* | 13*
Cc1ccc(-c2cc(-c3nnc(SCC(=O)NC4CCCCC4)n3N)[nH]n2)cc1 | / | -1 | 0 | 0 | 0 | / | / | / | /
CN1C[C@]2(C=C3CCCCC3n3c(=O)n(-c4ccccc4)c(=O)n32)N(C(=O)OCc2ccccc2)C1=NC(=O)c1ccccc1 (stereo not given in full) | / | 1 | 8 | 1 | -4 | / | / | / | /
Cc1ccc2c(C)c(C(=O)NCC3CCOCC3)oc2c1C | -7 | -2 | -13 | -1 | -8 | / | / | / | /
CC(C)(C)S(=O)N1Cc2cc(C(=O)NCc3ccc4c(c3)OCO4)nc(-c3cccc(-c4ccccc4)c3)c2[C@@H]1CCO (stereo not given in full) | -4 | 9.2* | 26* | -1 | -21 | 8 | 3 | 10 | 9.3*
Cc1sc2nc(COC(=O)CNC(=O)c3ccccc3Cl)[nH]c(=O)c2c1C | / | 4 | 9 | 0 | 11 | / | / | / | /
CC(C)C[C@H](NC(=O)c1nc[nH]c1C(=O)N1CCN(C(=O)OC(C)(C)C)CC1)C(=O)OCc1ccccc1 | 12 | 9.9* | 25* | 0 | -26 | 2 | 1 | 27* | 11*
O=C(NCc1cn(-c2ccccc2)nc1-c1ccccc1)c1cc([N+](=O)[O-])cc([N+](=O)[O-])c1 | 8 | -2 | 9 | 0 | 0 | / | / | / | /
COC(=O)C1=CC[C@@H](NC(=O)OC(C)(C)C)[C@H](O)[C@H]1O[Si](C)(C)C(C)(C)C | / | 9.9* | 22* | / | -12 | 1 | 0 | 5 | 4
CCN(c1ccc(NC(=O)COC(=O)/C=C/c2cccs2)cc1)C(C)C | -11 | 17* | 34* | 0 | -4 | 5 | 5 | 33* | 18*
Cc1ccc(C(=O)Nc2nnc(NC(=S)Nc3ccccc3)s2)cc1 | -8 | 9.2* | 24* | -1 | 5 | 12 | 4 | -9 | 3
COc1cccc(-c2nnc(SCc3cc(C)ccc3C)n2Cc2ccco2)c1 | / | 7 | 11 | 1 | -5 | / | / | / | /
Cc1ccccc1NC(C)C(=O)N/N=C/c1ccccc1OCc1cccc(Br)c1 (stereo not given) | 0 | 9.7* | 24* | -1 | -5 | 17 | 6 | 16 | 14*
COc1ccccc1Cc1c(-c2ccccc2)nc2ccc(C)cn12 | / | -26 | -96 | 0 | 1 | / | / | / | /
CCCCCCCCNS(=O)(=O)CC1NCc2ccccc21 (stereo not given) | / | -3 | -2 | 0 | 0 | / | / | / | /
O=C(c1ccc(Cl)cc1)N1CCC(O)(CSc2ccc(Cl)cc2Cl)CC1 | -2 | 9.4* | 27* | 1 | -19 | 4 | 2 | 27* | 11*
NC(=O)c1cccc(-c2ccnc3c2CC(C(=O)Nc2cccc(C(F)(F)F)c2)O3)c1 (stereo not given) | -5 | -2 | -7 | 0 | -11 | / | / | / | /
CC(C)c1ccccc1NC(=S)NC(=O)C1CCCCC1 | 7 | 3 | 2 | 0 | 10 | / | / | / | /
COc1ccc(OCc2nc(C#N)c(N3CCN(c4ccc(OC)cc4)CC3)o2)cc1 | -2 | 16* | 29* | 2 | -2 | 5 | 2 | 12 | 4
COC(=O)c1ccc2nc(-c3ccco3)c(Cc3ccccc3OC)n2c1 | / | -6 | -24 | -1 | 3 | / | / | / | /
CC[C@@]12C(=O)N(c3cccc(Br)c3)C(=O)N1[C@H](c1ccc(F)cc1)[C@@H]1C(=O)N(C3CCCCC3)C(=O)[C@@H]12 | 3 | 11* | 26* | 0 | -18 | 7 | 2 | 20* | 14*
SMILES | CendR NRP1 mod | ADAM17 inh | ADAM10 inh | KLK7 zymogen act | sPLA2-III inh | ADAM10 confirm | ADAM17 counter | ADAM10 ctr | ADAM17 confirm
Cc1cccc(NC(=O)c2cc3c(s2)-c2c(C)cccc2OC3)n1 | -4 | -32 | -104 | -17 | 2 | / | / | / | /
OCCN(Cc1ccccc1)CC(O)COc1ccc(-c2ccccc2)cc1 (stereo not given) | 10 | 13* | 30* | 1 | -26 | 4 | 1 | 31* | 16*
CSc1ccccc1OCc1cc(C(=O)N2CCc3[nH]cnc3C2c2ccccn2)no1 (stereo not given) | 0 | 11* | 25* | -1 | -1 | 8 | 3 | -1 | 2
C[C@H]1CN([C@@H](C)CO)C(=O)c2cccc(NS(=O)(=O)c3ccc(F)cc3)c2O[C@H]1CN(C)Cc1ccc(Cl)c(Cl)c1 | -8 | 9.2* | 20* | 0 | -28 | 5 | 1 | 28* | 15*
CCOC(=O)c1c(-c2ccccc2)csc1NC(=O)CSc1nc(N)cc(N)n1 | -4 | 13* | 26* | 1 | -12 | 5 | 1 | 11 | 9.8*
COc1ccc(N(C(=O)c2cccnc2)S(=O)(=O)c2cccc([N+](=O)[O-])c2)cc1 | 0 | -2 | 1 | 0 | -6 | / | / | / | /
O=C(NC1CCCCC1)O[C@H]1CC[C@@]23CCCN2C(=O)CCC[C@H]3C1 | / | 0 | 4 | / | 5 | / | / | / | /
COC(=O)[C@@]12CCCCC3=C1N(CCC3)C(=O)[C@H]2CC(=O)N1CCOCC1 | / | -5 | -6 | 0 | 8 | / | / | / | /
